# BAZ2B block: inhibitors of human BAZ2B bromodomain. AlphaScreen BAZ2B-H3K14Ac peptide displacement. Potency, µM (highest dose often 114 µM), for inactives: at the top dose activity change, negative = inhibition, usual class: inhibitors. 360,000 tested, 4.4% active. Q9UIF8; further: on the % scale 0 is the no-effect control and ±100 the full control effect; nearly all actives have a fitted effect of over 60% in size
#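 Inhibition is scored as reduced AlphaScreen emission. The BAZ2B/b-H3(5-23)K14Ac complex (50 nM each) in PBS pH 7.4, 0.01% Tween-20 meets compound (up to 110 uM) for 30 min at RT before bead addition.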
# Sfp inh: inhibitors of Bacillus subtilis Sfp phosphopantetheinyl transferase; Q9F4F7; Biochemical Sfp PPTase activity, qHTS; Potency, µM, for inactives: largest response in the series, negative = inhibition, usual class: inhibitors; 310,000 tested, 3.5% active;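 further: the enzyme is Sfp with the accession as filed and its product quenches rhodamine fluorescence; 0% = enzyme reaction without inhibitor and -100% = no enzyme wells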
#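 Reaction rates are the 30-min fluorescence difference (ex 525, em 598 nm) in wells containing 15 nM Sfp, 5 uM rhodamine-CoA and 12.5 uM BHQ-2-YbbR at pH 7.6 with 10 mM MgCl2.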
# G9a block: inhibitors of human histone lysine methyltransferase G9a; Potency, µM (titrated, usually from 102 µM), for inactives: at the highest dose activity, negative = inhibition, usual class: inhibitors; 350,000 tested, 8.8% active; AID 504332; G9a H3K9 monomethylation, AlphaScreen, 2 h; Q96KQ7; further: on the % scale 0 is the no-effect control and ±100 the full control effect; nearly all actives have a fitted effect of over 75% in size
# Target sequence (Q96KQ7 913-1193 limits assumed): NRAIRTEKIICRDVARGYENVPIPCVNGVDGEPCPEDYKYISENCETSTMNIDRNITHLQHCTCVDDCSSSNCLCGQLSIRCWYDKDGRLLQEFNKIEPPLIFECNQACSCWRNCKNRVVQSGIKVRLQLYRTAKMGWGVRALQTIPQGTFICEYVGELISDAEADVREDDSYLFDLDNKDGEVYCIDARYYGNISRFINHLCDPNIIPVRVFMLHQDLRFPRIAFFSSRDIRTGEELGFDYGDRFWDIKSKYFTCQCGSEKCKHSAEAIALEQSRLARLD
#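 Quantitative HTS format: methyltransferase activity on a biotin-tagged H3K9 peptide is measured by AlphaScreen, using a rabbit anti-monomethyl-H3K9 antibody with streptavidin donor and anti-IgG acceptor beads. Final levels are 20 nM enzyme, 500 nM peptide, 20 uM SAM; 2 h RT.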
# HP1b chromo inh: inhibitors of HP1-beta chromodomain binding to methylated histone tails; P83916; AlphaScreen HP1-beta / biotin-H3K9me3 peptide binding; Potency, µM (top dose mostly 114 µM), for the others: at the highest dose activity change, negative = inhibition, actives largely listed as inhibitors; 390,000 tested, 0.56% active; AID 540317; further: nearly all actives have a fitted effect of over 70% in size
# Target sequence (P83916 whole entry, looked up): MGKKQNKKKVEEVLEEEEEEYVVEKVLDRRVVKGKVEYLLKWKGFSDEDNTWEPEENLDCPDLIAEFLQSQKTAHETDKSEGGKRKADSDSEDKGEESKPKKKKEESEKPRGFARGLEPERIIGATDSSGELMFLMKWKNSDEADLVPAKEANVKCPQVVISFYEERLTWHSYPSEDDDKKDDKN
#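 Compound inhibition of the preformed complex between 50 nM HP1-beta and 50 nM biotinylated H3K9me3 peptide was read by AlphaScreen. Buffer was PBS pH 7.4 with 0.01% Tween-20. Incubations ran 30 min at room temperature, with 10 ug/mL donor/acceptor beads.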
# TDP1 block: inhibitors of human tyrosyl-DNA phosphodiesterase TDP1 | recombinant TDP1, AlphaScreen DNA substrate cleavage | Potency, µM (top dose mostly 130 µM), inactives show top-dose activity change, negative = inhibition, most hits filed as inhibitors | 350,000 tested, 0.28% active; further: on the % scale 0 is the no-effect control and ±100 the full control effect; nearly all actives have a fitted effect of over 40% in size
#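 Tdp1 1 nM final; 15 min RT w/ cpd; substrate 15 nM, 5 min; beads 10 ug/ml, 10 min; AlphaScreen read. Neg ctrl: no enzyme.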
# JMJD2A Tudor: JMJD2A Tudor domain (human) inhibition; O75164; AlphaScreen JMJD2A-Tudor / H3K4me3 peptide binding; Potency, µM (series often up to 114 µM), without a hit: at the highest dose activity change, negative = inhibition, usual class: inhibitors; 390,000 tested, 4.4% active; AID 504339; further: on the % scale 0 is the no-effect control and ±100 the full control effect; nearly all actives have a fitted effect of over 50% in size
# The depositor's hits bear a star; ? = inconclusive; . = not tested or not shown; ! = a repeat was not active; [ ] = dose if it differs, or a comment. This is a sample that favours compounds with a hit; in the whole collection about 12% have one here. The call rests on the fitted dose curve; in most records, active means well fitted curve in the direction sought with a large enough effect; inconclusive means small, poorly fitted or top-dose-only effect, or another doubt; inactive means no such curve, though single readings can be large; an effect the other way counts as inactive or inconclusive. Potency means the concentration at half of the fitted maximal effect.
SMILES,BAZ2B block,Sfp inh,G9a block,HP1b chromo inh,TDP1 block,JMJD2A Tudor
Cc1ccccc1CN1CCN(C(=O)Cc2ccccc2)CC1,25µM*,-3%,16µM*,22µM*,-13%,11µM*
O=c1[nH]c(O)c(N=Nc2ccc3c(c2)OCCO3)c(=O)[nH]1,?,17%,50µM*,-23%,8%,?
Cc1ccc(-n2nc(C)c3c2OC(N)=C(C#N)C3c2cccs2)cc1 (stereo unspecified),35µM*,6%,35µM*,37%,13%,-1%
O=C1NC(=S)NC(=O)C1=Cc1ccc(OCc2ccccc2)cc1,.,.,.,-9%,.,79µM*
Cc1ccc(-n2c(O)c(/C=C3/C(c4ccccc4)=Nc4ccccc43)c(=O)[nH]c2=O)cc1,?,-24%,35µM*,-31%,-3%,?
CCOc1ccc(CNCCc2ccc3c(c2)OCO3)cc1,-22%,10%,-9%,13%,6%,-24%
Cn1c(O)c(C(=O)c2ccccc2Cl)c(=O)n(C)c1=O,.,-24%,?,18%,-4%,89µM*
C=CCn1c(O)c(C(C)=Nc2cccc(C(=O)O)c2)c(=O)[nH]c1=O,-37%,-2%,50µM*,17%,.,1%
C=C1C([C@@H](O)C[C@H](C)C2O[C@@]3(CCCCO3)CC[C@H]2C)OC2CC[C@@]3(CC[C@@H](/C=C/[C@@H](C)C4CC(C)=C[C@]5(O4)O[C@H](C[C@@](C)(O)C(=O)O)CCC5O)O3)OC2[C@@H]1O (stereo partly specified),.,-2%,12%[59 µM],.,10%,.
CC(C)(C)c1ccc(C(=O)Nc2ccc3nc(SCC(=O)N4CCCC4)sc3c2)cc1,-9%,.,5%[59 µM],45%,2%,-21%
Cc1ccccc1-n1c(O)c(/C=N/NC(=O)c2ccncc2)c(=O)[nH]c1=O,?,17%,-1%,35%,.,89µM*
CCN1CCN(c2ccc(NC(C)=O)cc2Cl)CC1,-18%,11%,2%,48%,1%,-10%
CC(C)C[C@H]1C(=O)N2CCC[C@@H]2[C@@]2(O)O[C@](NC(=O)[C@@H]3C=C4c5cccc6[nH]cc(c56)C[C@@H]4N(C)C3)(C(C)C)C(=O)N12,.,-17%,?,.,15%[21 µM],.
COc1cccc(NC(=O)Cn2c(-c3nonc3N)nc3ccccc32)c1,1%,.,-1%[59 µM],42%,.,-6%
COc1ccc(OC)c(C(O)C(C)N)c1 (stereo unspecified),0%,14%,-17%[59 µM],48%,3%,-11%
C=CCN1CC[C@]23c4c5ccc(O)c4O[C@H]2/C(=N/NC(=O)c2ccccc2)CC[C@@]3(O)[C@H]1C5,.,1%,35µM*,31%,10%[56.1 µM],-16%
C(#CCN1CCOCC1)COCC#Cc1ccccc1,?,15%,?,37%,1%,?
O=c1[nH]c(O)c(N=Nc2ccc(S(=O)(=O)N3CCOCC3)cc2)c(=O)[nH]1,-27%,10%,13µM*,37%,?,-26%
O=C(Oc1ccccc1)N1CCC2(CC1)CN(Cc1ccncc1)C2,.,5%,37%[12.7 µM],.,.,.
COc1ccc(CCNCc2ccccc2F)cc1OC,-4%,15%,-7%[59 µM],19%,2%,-4%
CCN1CCN(Cc2nc3ccc([N+](=O)[O-])cc3c(=O)n2-c2ccccc2F)CC1,2%,-12%,?,23%,.,7%
COc1ccc(OCC(=O)N2CCN(C3CCC(c4ccccc4)CC3)CC2)cc1 (stereo unspecified),50µM*,-1%,?,?,-10%,20µM*
COc1cc(OC)cc(C(=O)NC(=S)N2C[C@H]3C[C@H](C2)c2cccc(=O)n2C3)c1,?,-23%,50µM*,2%,.,-28%
NCCCNCCCCNCCCNC(=O)Cc1ccc(O)cc1,.,18%,7%[12.7 µM],.,7%[21 µM],.
COc1cc(C(=O)OCc2cc(=O)c(O)co2)ccc1OC(F)F,?,13%,?,15%,5%,-9%
SMILES,BAZ2B block,Sfp inh,G9a block,HP1b chromo inh,TDP1 block,JMJD2A Tudor
Oc1c(Cl)cc(Cl)cc1Cl,.,.,.,.,6%,.
COc1ccc2c(c1)c(CCN)c(C)n2Cc1ccccc1,?,-15%,40µM*,?,.,?
CC(=O)Nc1nnc(SCC(=O)NCCOc2ccccc2)s1,?,-11%,?,-5%,7%,-18%
COP(=S)(OC)SCN1C(=O)c2ccccc2C1=O,-6%,35µM*,16µM*,15%,5%,-14%
CNC(=O)CSP(=S)(OC)OC,.,?,.,30%,-4%[56.1 µM],-15%
CC[C@@H]1CN2CCc3cc(OC)c(OC)cc3[C@H]2C[C@@H]1C[C@@H]1NCCc2cc(O)c(OC)cc21,.,2%,-1%[21.5 µM],.,14%[21 µM],.
C=CCn1c(O)c(C(CC)=Nc2cccc(C(=O)O)c2)c(=O)[nH]c1=O,-30%,-9%,?,50%,.,-10%
CC(N)[C@H](O)c1ccc(O)c(O)c1 (stereo partly specified),.,.,14µM*,.,?,14µM*
O=C(N/N=C/C1C(=O)NC(=S)N(c2ccccc2)C1=O)c1cc(Br)c(O)c(Br)c1 (stereo unspecified),10%,-13%,45µM*,-22%,9%,10µM*
CCOC(=O)c1cnc2c(ccc3ccccc32)c1Nc1ccc(N(C)C)cc1,6.3µM*,.,2.5µM*,10µM*,.,11µM*
COc1cc(/C=C2/C(=O)NC(=O)N(c3ccc(C)cc3)C2=O)cc(OC)c1OC,-4%,50µM*,-4%[12.7 µM],-8%,-1%,-14%
CCOP1(=S)Oc2cc3c(cc2C(C(=O)OC)(C(F)(F)F)O1)OCO3 (stereo unspecified),-33%,25µM*,?,?,-2%,?
CCN1C[C@]2(COC(=O)c3ccccc3N3C(=O)C[C@H](C)C3=O)CC[C@H](OC)[C@@]34[C@@H]5C[C@H]6[C@H](OC)[C@H]5[C@](O)(C[C@@H]6OC)[C@@](O)([C@@H](OC)[C@@H]23)[C@@H]14,.,-6%,.,.,14%[56.1 µM],.
C#C[C@]1(O)CCC2C3CCC4=C/C(=N/OCC(=O)NC(C)C(=O)NC(CCSC)C(=O)O)CC[C@]4(C)C3CC[C@@]21C (stereo partly specified),2%,-23%,56µM*,45%,.,-17%
Oc1cccc(Cl)c1,.,.,.,.,4%,.
CCC1CN2CCC1CC2C(O)c1ccnc2ccc(OC)cc12 (stereo unspecified),.,14%,6%[2.33 µM],.,-7%[56.1 µM],.
c1ccncc1,.,.,.,.,17%,.
C=CCNC(=S)/N=C/c1c(O)[nH]c(=O)[nH]c1=O,8%,45µM*,.,21%,6%,-3%
CCC(C)n1c(=O)[nH]c(C)c(Br)c1=O (stereo unspecified),.,12%,.,.,8%,.
CN1C(=O)C(C2(C#N)CCCCC2)C(=O)N(C)C1=O,12%,10%,50µM*,42%,-1%,-11%
CC1CCN(c2ccccc2NC(=O)c2cc3ccccc3o2)CC1,7%,4%,103%,86%,-6%,29%
O=C(c1cccc(Cl)c1)C1CCCN(Cc2cccc3cnccc23)C1 (stereo unspecified),?,-1%,?,?,.,45µM*
COC1=CC(=O)OC(CCc2ccccc2)C1 (stereo unspecified),.,.,.,.,15%,.
CN1C(=O)C(=Cc2ccc(N3CCCCCC3)o2)C(=O)N(C)C1=S,?,-22%,45µM*,-50%,5%,?
O=C1NC(=O)N(c2ccccc2)C(=O)/C1=C\c1ccc([N+](=O)[O-])o1,40µM*,18µM*,13µM*,.,.,.

# Source: PubChem (National Center for Advancing Translational Sciences (NCATS))
